These results are taken from PubChem BioAssay (EPA / NIEHS).

Read-out in test [1]: Vascular cell adhesion molecule 1 (VCAM1), VCAM1 (gene 7412)
Description: BSK_4H_VCAM1: BioMAP Diversity Plus: 4H Assay for Vascular cell adhesion molecule 1 (VCAM1) Biomarker Activity (AID 2283033).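 As to outcome: cell-surface VCAM-1 protein measured by ELISA.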 The note with it: primary human endothelial cells (HUVEC); actives raise or lower the signal. An outline of the steps: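 VCAM-1 ELISA read 24 h after chemical dosing of HUVEC in the BioMAP 4H system, with gain or loss of signal fitted relative to DMSO. Parallel SRB staining (560 nm) checked overt cytotoxicity.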

Read-out in test [2]: Interferon-gamma inducible Protein 10 (IP10), CXCL10 (gene 3627)
Description: BSK_BE3C_IP10: BioMAP Diversity Plus: BE3C Assay for Interferon-gamma inducible Protein 10 (IP10) Biomarker Activity (AID 2283034). The following applies: primary human bronchial epithelial cells; actives raise or lower the signal. In short, it runs like this:
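IP-10 quantified by ELISA in human primary bronchial epithelial cell cultures at 24 hours post-dosing. Gain or loss of signal fitted relative to DMSO; parallel SRB staining assessed overt cytotoxicity.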

Read-out in test [3]: Monokine induced gamma interferon (MIG), CXCL9 (gene 4283)
Description: BSK_BE3C_MIG: BioMAP Diversity Plus: BE3C Assay for Monokine induced gamma interferon (MIG) Biomarker Activity (AID 2283035). The following applies: primary human bronchial epithelial cells; actives raise or lower the signal. In short, it runs like this: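 Dose cells (human primary bronchial epithelial), incubate 24 h, quantify MIG by ELISA, then fit concentration–response in both directions relative to DMSO control.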

Read-out in test [4]: Transforming growth factor beta 1 (TGFb1), TGFB1 (gene 7040)
In words: BSK_BE3C_TGFb1: BioMAP Diversity Plus: BE3C Assay for Transforming growth factor beta 1 (TGFb1) Biomarker Activity (AID 2283036;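 as to outcome: TGF-b1 protein level measured by ELISA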). The following applies: primary human bronchial epithelial cells; actives raise or lower the signal. An outline of the steps:
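ELISA readout of TGF-b1 from human lung bronchial epithelial primary cells, taken 24 h post-treatment. Gain or loss of signal fitted relative to DMSO baseline, with parallel SRB staining for overt cytotoxicity.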

Read-out in test [5]: Plasminogen activator inhibitor-1 (PAI1), SERPINE1 (gene 5054)
Description: BSK_BE3C_PAI1: BioMAP Diversity Plus: BE3C Assay for Plasminogen activator inhibitor-1 (PAI1) Biomarker Activity (AID 2283037). The following applies: primary human bronchial epithelial cells; actives raise or lower the signal. In short, it runs like this:
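PAI-1 was measured by ELISA in human primary bronchial epithelial cultures 24 h after chemical dosing, with cytotoxicity checked by SRB total-protein staining in parallel cultures. Activity was fitted in both directions relative to DMSO.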

Read-out in test [6]: urokinase plasminogen activator (uPA), PLAU (gene 5328)
In words: BSK_BE3C_uPA: BioMAP Diversity Plus: BE3C Assay for urokinase plasminogen activator (uPA) Biomarker Activity (AID 2283038).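 As to outcome: uPA protein level quantified by ELISA in cell cultures; uPA read one day after compound addition.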 The following applies: primary human bronchial epithelial cells; actives raise or lower the signal. An outline of the steps: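 Using confluent primary human lung bronchial epithelial cultures, we dosed chemicals, waited 24 h, then ran a uPA ELISA, fitting bidirectionally against DMSO.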

Read-out in test [7]: Urokinase-type plasminogen activator receptor (uPAR), PLAUR (gene 5329)
Description: BSK_BE3C_uPAR: BioMAP Diversity Plus: BE3C Assay for Urokinase-type plasminogen activator receptor (uPAR) Biomarker Activity (AID 2283039).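 As to outcome: cells exposed to compound for one day before measurement.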 The note with it: primary human bronchial epithelial cells; actives raise or lower the signal. In short, it runs like this: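 uPAR levels were measured by ELISA after 24 h compound treatment of primary human bronchial epithelial cells, fitted in both directions relative to DMSO. Parallel SRB staining served as the cytotoxicity read-out.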

Read-out in test [8]: Interleukin-6 (IL6), IL6 (gene 3569)
Description: BSK_CASM3C_IL6: BioMAP Diversity Plus: CASM3C Assay for Interleukin-6 (IL6) Biomarker Activity for (AID 2283040). The note with it: primary human coronary artery smooth muscle cells; actives raise or lower the signal.

Read-out in test [9]: Tissue plasminogen activator (tPA), PLAT (gene 5327)
In words: BSK_BE3C_tPA: BioMAP Diversity Plus: BE3C Assay for Tissue plasminogen activator (tPA) Biomarker Activity (AID 2283041).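 As to outcome: tPA level quantified by ELISA one day after compound addition.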 The note with it: primary human bronchial epithelial cells; actives raise or lower the signal. An outline of the steps: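 tPA measured by ELISA 24 h after dosing human primary bronchial epithelial cells (BE3C system). Changes in either direction were fitted against DMSO. Parallel cultures were stained with SRB to flag overt cytotoxicity.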

Read-out in test [10]: Interleukin-8 (IL8), CXCL8 (gene 3576)
Description: BSK_CASM3C_IL8: BioMAP Diversity Plus: CASM3C Assay for Interleukin-8 (IL8) Biomarker Activity (AID 2283042).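 Also: IL-8 protein level quantified by ELISA.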 The note with it: primary human coronary artery smooth muscle cells; actives raise or lower the signal.

For orientation: AC50 means the concentration at which the activity in the assay is half-maximal.

Where “and” joins values, the source holds several entries; their conditions need not be identical. Identical values can stand only once. The source holds several records for some structures; these can differ, active in one and inactive in another. Calls of active or inactive are those of the source. The calls were made as follows: active = hit-call score of the fitted dose curve at least 0.9, where 1 is the maximum; inactive = score below 0.9.

As for `CC[C@H](C)[C@@H](C(=O)O)n1sc2ccccc2c1=O`, the result in test [1], in [2], in test [3], in [4], in test [5] and in test [6] was inactive. Moreover, the outcome in test [7], in [8], in test [9] and in test [10] was inactive.
Consider `CCCCOCCO`, for which the outcome in [1], in test [2], in test [3], in test [4], in test [5] and in test [6] was inactive. The result in [7], in test [8], in test [9] and in [10] was inactive.
As for `COC(=O)CCCCC(=O)OC`, the result in test [1], in test [2], in [3], in test [4], in [5] and in test [6] was inactive. Besides, the result in test [7], in [8], in [9] and in test [10] was inactive.
As to `COCC(C)O` (stereo not drawn), the outcome in test [1], in test [2], in [3], in test [4], in test [5] and in test [6] was inactive. In addition, the outcome in [7], in [8], in test [9] and in [10] was inactive.
Regarding `NCC(F)(F)C(F)(F)C(F)(F)C(F)(F)C(F)(F)C(F)(F)C(F)(F)F`, the result in test [1], in [2], in test [3], in test [5], in test [6] and in test [7] was inactive. Besides, the result in test [8], in [9] and in test [10] was inactive.
Regarding `CN1CCN(c2ccccc2/C=C2\SCCN(c3ccc(Cl)c(Cl)c3)C2=O)CC1`, the outcome in test [1], in [8] and in [10] was inactive. For the same molecule, the AC50 in test [2] was 30.4 µM (active); in test [4], 29.3 µM (active); in test [5], 33.3 µM (active); in test [6], 30.4 µM (active); in [9], 25.7 µM (active).
With `CCN(CC)CCNc1ccc(CNC=O)c2sc3ccc(OC)cc3c(=O)c12`, the AC50 is 30.7 µM (active) in test [1]; 14.3 µM (active) in test [2]; 1.61 µM (active) in test [5]; 20 µM (active) in [6]; 12.9 µM (active) in test [7]; 20 µM (active) in test [8]. Also, the concentration at half-maximal activity (AC50) in test [10] was 35.6 µM (active). Further, the outcome in test [3], in test [4] and in [9] was inactive.
With `N#C[C@@H]1CC(F)(F)CN1C(=O)CNC1CC2CCC(C1)N2c1ncccn1` (stereo partly drawn), the result in [1], in test [2], in [3], in test [4], in test [5] and in test [6] was inactive. Further, the result in test [7], in test [8], in test [9] and in test [10] was inactive.
Turning to `CCc1nn(C2CCCCC2)c2cc(C3(C#N)CCC(C(=O)O)CC3)ccc12` (stereo not drawn), the AC50 was 27 µM (active) in [1]; 15.2 µM (active) in test [2]; 28 µM (active) in test [3]; 4.33 µM (active) in test [5]; 3.48 µM (active) in test [6]; 5.01 µM (active) in test [7]. The concentration at half-maximal activity (AC50) in [8] is 11.1 µM (active). Moreover, the result in test [4], in test [9] and in test [10] was inactive.
With `CC(O)CO` (stereo not drawn), the outcome in test [1], in [2], in test [3], in test [4], in [5] and in [6] was inactive. The result in test [7], in [8], in [9] and in test [10] was inactive.
As to `NC(=O)N(O)[C@@H]1C=C[C@H](Oc2cccc(Oc3ccc(F)cc3)c2)C1`, the outcome in test [1], in test [3], in [4], in [5], in [6] and in [7] was inactive. Besides, the result in [8] and in test [10] was inactive. For the same molecule, the concentration at half-maximal activity (AC50) in test [2] is 30.7 µM (active); in test [9], 5.68 µM (active).
With `FC(F)(I)C(F)(F)C(F)(F)C(F)(F)C(F)(F)C(F)(F)I`, the half-maximal activity concentration (AC50) is 18.4 µM (active) and 16.9 µM (active) and 45.2 µM (active) in [2]; 45.1 µM (active) [middle of 5 runs] in test [3]; 24.9 µM (active) [middle of 5 runs] in test [5]; 40.3 µM (active) [middle of 5 runs] in test [6]; 43.5 µM (active) [middle of 5 runs] in test [7]; 35.9 µM (active) [middle of 5 runs] in [8]. Moreover, the half-maximal activity concentration (AC50) in [10] is 30 µM (active) [middle of 5 runs]. Moreover, in [9], the result was inactive.
On to `O=C(OCCOCCOC(=O)c1ccccc1)c1ccccc1`, for which the outcome in test [1], in test [2], in test [3], in [4], in test [5] and in test [6] was inactive. The outcome in test [7], in [8], in test [9] and in test [10] was inactive.
Take `CCC(=C(c1ccc(O)cc1)c1ccc(OCCN(C)C)cc1)c1ccccc1`: the AC50 in test [1] is 10.3 µM (active); in test [2] it was 8.38 µM (active); in test [3], 9.95 µM (active); in [4], 9.79 µM (active); in test [5], 12 µM (active); in [6], 9.93 µM (active). For the same molecule, the concentration at half-maximal activity (AC50) was 9.55 µM (active) in [7], 24.6 µM (active) in test [8], 8.8 µM (active) in test [9] and 24.4 µM (active) in test [10].
`c1ccc2c(c1)Cc1ccccc1-2`: the outcome in [1], in test [2], in [3], in test [4], in [5] and in [6] was inactive. In addition, the outcome in [8], in test [9] and in test [10] was inactive.
Turning to `COc1ccc([N+](=O)[O-])cc1N`, the result in [2], in test [3], in test [4], in [5], in [6] and in [7] was inactive. In addition, the result in test [8], in [9] and in [10] was inactive.
Consider `CCCCCCCCCCCCCC[N+](C)(C)C`, for which the AC50 is 2.83 µM (active) in [1]; 3.88 µM (active) in [2]; 8.17 µM (active) in test [3]; 1.52 µM (active) in [4]; 2.63 µM (active) in test [5]; 4.85 µM (active) in test [6]. The AC50 is 4.06 µM (active) in [7], 9.39 µM (active) in [8], 0.883 µM (active) in test [9] and 10.8 µM (active) in test [10].
